Unmarked numbers belong to inactive results. Active and inactive are the calls of the source. How the calls were made is not given here.
Assay: Biochemical counterscreen for C difficile toxins, absence of UDPG, inhibitor dose response (AID 720650)
Conditions: series mostly up to 19.5 µM; activity change, negative = inhibition: at the top concentration

SMILES | activity change, negative = inhibition [%] | AC50
CCOC(=O)c1sc2nc(OCCN3CCOCC3)cc(C)c2c1N | -9.12 | 
COc1ccc(C(=O)Nc2ccc3c(c2)C(=O)N(C)[C@@H]2CC[C@H](CC(=O)NCC4CC4)O[C@H]2CO3)cc1 | -17.7 | 
Cc1ccc(C2=NS(=O)(=O)N(C)C(C(=O)NC(C)c3ccccc3)=C2)cc1 (configuration not stated) | -6.45 | 
CS(=O)(=O)Nc1cccc(C2=NN(C(=O)c3ccccc3)C(c3cccs3)C2)c1 (configuration not stated) | -13.6 | 
C=CCn1c(SCC(=O)N2CC(=O)Nc3ccccc32)nc2scc(-c3ccccc3)c2c1=O | -7.62 | 
COc1ccc(CNCCc2ccc3c(c2)OCO3)cc1Br | 3.39 | 
O=c1ccc2cc(O)c(O)cc2o1 | -20.8 | 
S=c1nc(-c2cccc(Cl)c2)[nH][nH]1 |  | 3.82 µM (active)
O=C1NC(=O)/C(=C/c2ccc(O)cc2)S1 |  | 8.69 µM (active)
Cc1ccc(NNC(=O)c2ccno2)cc1C |  | 0.302 µM (active)
CCN1CCN(c2oc(-c3ccccc3C)nc2S(=O)(=O)c2ccccc2)CC1 | -15.4 | 
CN(C(=O)COC(=O)CNC(=O)c1ccccc1Cl)c1ccccc1 | -13.6 | 
O=c1[nH][nH]c(=O)c2c1[nH]c(=S)n2Cc1ccccc1 | -10.1 | 
CCCNC(=O)C[C@H]1CC[C@@H]2[C@@H](COc3ccc(NC(=O)c4ccc5c(c4)OCO5)cc3C(=O)N2C)O1 |  | > 39 µM
COC(=O)C1=C(c2ccc(F)cc2OCc2ccccc2)C[C@@H]2CC[C@H]1N2C(=O)N1CCCC1 | -8.05 | 
COCCN(C(=O)C(C)C)c1nnc(-c2ccc(C(C)(C)C)cc2)s1 | 5.33 | 
COc1ccccc1C1NC(=O)NC(C)=C1C(=O)OC1CCCCC1 (configuration not stated) | -13.5 | 

Source: PubChem BioAssay AID720650 (Broad Institute, 2013)
